In the assay the target is Acyl-homoserine lactone acylase PvdQ (Pseudomonas aeruginosa (strain ATCC 15692 / DSM 22644 / CIP 104116 / JCM 14847 / LMG 12228 / 1C / PRS 101 / PAO1)) (UniProt Q9I194). Briefly: P. aeruginosa PvdQ acylase inhibitors, dose response, biochemical, fluorescence, plate reader and imaging, cherry-picks (AID 493231).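 Also: more negative values mean stronger inhibition of the acylase.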 The following applies: purified PvdQ acylase, fluorogenic substrate; series mostly up to 10 µM.
Chain of Acyl-homoserine lactone acylase PvdQ (Pseudomonas aeruginosa (strain ATCC 15692 / DSM 22644 / CIP 104116 / JCM 14847 / LMG 12228 / 1C / PRS 101 / PAO1)) (Q9I194 whole entry, looked up): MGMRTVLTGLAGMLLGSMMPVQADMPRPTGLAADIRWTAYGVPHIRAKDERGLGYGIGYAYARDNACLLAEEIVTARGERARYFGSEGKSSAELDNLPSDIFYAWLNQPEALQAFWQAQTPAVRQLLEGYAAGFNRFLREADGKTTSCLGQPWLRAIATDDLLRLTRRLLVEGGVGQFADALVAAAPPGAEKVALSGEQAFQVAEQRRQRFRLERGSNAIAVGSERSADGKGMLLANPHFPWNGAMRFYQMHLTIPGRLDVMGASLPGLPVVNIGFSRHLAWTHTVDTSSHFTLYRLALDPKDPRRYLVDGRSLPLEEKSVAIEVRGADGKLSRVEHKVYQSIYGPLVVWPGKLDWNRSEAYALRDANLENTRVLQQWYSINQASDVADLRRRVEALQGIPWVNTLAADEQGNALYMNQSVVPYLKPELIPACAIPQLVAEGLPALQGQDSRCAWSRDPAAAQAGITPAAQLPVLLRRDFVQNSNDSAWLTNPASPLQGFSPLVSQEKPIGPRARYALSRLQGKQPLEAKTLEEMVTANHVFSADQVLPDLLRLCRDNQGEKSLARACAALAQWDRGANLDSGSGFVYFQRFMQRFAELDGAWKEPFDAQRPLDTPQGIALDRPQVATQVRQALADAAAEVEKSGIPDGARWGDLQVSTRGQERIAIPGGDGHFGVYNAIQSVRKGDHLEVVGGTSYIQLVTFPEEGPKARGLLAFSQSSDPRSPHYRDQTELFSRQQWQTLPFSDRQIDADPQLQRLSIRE

Entries with a potency or affinity are not part of this list. The source made the active and inactive calls. No rule for the calls is given here.

`COc1ccc(NC(=O)C(c2cc3c(cc2[N+](=O)[O-])OCO3)N2CCN(C=O)CC2)cc1` (configuration not stated): the call was inactive.

In the case of `COc1cc2nc(CN3CCN(S(=O)(=O)c4c(F)cccc4F)CC3)[nH]c(=O)c2cc1OC`, the result was inactive.

On to `COc1ccc(C2NCCc3c2[nH]c2ccccc32)cc1COc1ccc(F)cc1` (configuration not stated), for which the compound was classed as inactive.

For the compound `COCCCNC(=O)CC1C[C@H](C(=O)N2CCCCC2)[C@@]2(CCc3ccccc3)c3[nH]c4ccc(OC)cc4c3CCN2C1=O` (some centres not stated), the compound was classed as inactive.

As to `CCn1c(Cc2ccccc2)nnc1SCC(=O)Nc1ccccc1`, the call was inactive.

Regarding `COC(=O)c1ccccc1NC(=O)CN1CCC(NC(=O)c2ccc(C)cc2)CC1`, the compound was classed as inactive.

Consider `CC(NC(=O)C1CCCN(C(=O)c2ccc(Cl)cc2)C1)c1cccc(C(F)(F)F)c1` (configuration not stated), for which the outcome was inactive.

In the case of `O=C(CCc1ccccc1)Nc1ccc2c(c1)OCO2`, the compound was classed as inactive.

With `CS(=O)(=O)c1ccc2sc(NC(=O)c3cc4ccccc4o3)nc2c1`, the outcome was inactive.

For the compound `Cc1ccc(CCNC(=O)CCS(=O)(=O)c2ccc(Br)cc2)cc1`, the compound was classed as inactive.

Regarding `COC(=O)C1CCN(C2CC(=O)N(c3cc(C)cc(C)c3)C2=O)CC1` (configuration not stated), the outcome was inactive.

Regarding `COc1ccc(OCCCC(=O)Nc2cccc(SC)c2)cc1`, the compound was called inactive.

Consider `Cc1cc(C)cc(N2C(=O)CC(Sc3ccccc3C(=O)O)C2=O)c1` (configuration not stated), for which the result was inactive.

For the compound `O=C(CN1C(=O)C2C3C=CC(C4CC34)C2C1=O)Oc1ccccc1` (configuration not stated), the call was inactive.

For the compound `O=C(/C=C/c1ccc(Cl)cc1)N1CCN(c2ccccc2[N+](=O)[O-])CC1`, the call was inactive.

Turning to `Clc1ccc2nc(-c3ccc4c(c3)OCO4)cn2c1`, the compound was classed as inactive.

As for `CC(C)(C)OC(=O)N(CCc1ccccc1)Cc1ccccc1OCc1cccc(NC(=O)C2CC2)c1`, the compound was classed as inactive.

The values are drawn from PubChem BioAssay AID493231 (Broad Institute, 2011).
